# Data as given in the supplement of paper PMC7156485.
# Assays:
# Settings in all cases: concentration: 10 µM; 24 h
# [1] = tested on: HCC1569; assay: cell number relative to DMSO (% of DMSO); higher = more cells (less growth inhibition / toxicity)
# Procedure, shortened: (§1)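 Cell number or H1.0 nuclear intensity appears as percent of the plate control, based on the median of replicates. Measurements came from HCC1569 and TDF cells exposed in triplicate to compounds at 10 µM for 24 h at 37 °C, then imaged in six fields per well at ×10. Positional effects were smoothed out of HCC1569 values.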
# [2] = tested on: TDF; assay: as above
# Procedure, shortened: as §1
# [3] = tested on: TDF; assay: H1.0 immunofluorescence intensity relative to DMSO (% of DMSO); higher = stronger H1.0 induction, active = 120 or more
# Procedure, shortened: as §1
# [4] = tested on: HCC1569; assay: H1.0 immunofluorescence intensity relative to DMSO (% of DMSO); higher = stronger H1.0 induction, active = 140 or more
# Procedure, shortened: as §1
# 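For H1.0 immunofluorescence intensity relative to DMSO in this document: TDF is a line of transformed human dermal fibroblasts of mesenchymal origin.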
# 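For cell number relative to DMSO in this document: TDF denotes transformed human dermal fibroblasts of mesenchymal origin.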
Structure (SMILES),cell number [1],cell number [2],H1.0 immunofluorescence intensity [3],H1.0 immunofluorescence intensity [4]
CC1(C)C2CCC1(C(=O)O)C(=O)C2 (configuration not stated) [Ketopinic acid],103,102,99.7 (inactive),88.3 (inactive)
Cc1ccccc1C(=O)c1ccc(Nc2ccc(Br)cc2N)cc1Cl,97.3,107,93 (inactive),117 (inactive)
C#CC(N)CCC(=O)O (configuration not stated) [gamma-Acetylinic GABA],103,99.9,93.2 (inactive),84.4 (inactive)
CCCCCCCCCCCCCCCC(=O)NCC(COP(=O)([O-])OCC[N+](C)(C)C)OC (racemic) [rac-2-Methoxy-3-hexadecanamido-1-propylphosphocholine],75.4,65,185 (active),142 (active)
CC(=O)OC(C)C[N+](C)(C)C.[Cl-] (stereo not drawn) [Acetyl-beta-methylcholine chloride],110,94.7,96.2 (inactive),88.4 (inactive)
C[N+](C)(C)CC(O)CC(=O)[O-].Cl (racemic),102,120,97.1 (inactive),90.1 (inactive)
CS(=O)(=O)c1ccc(C2=C(c3ccccc3)C(=O)OC2)cc1 [Rofecoxib],98.3,88.9,98.4 (inactive),111 (inactive)
Cl.Cl.c1cnc(N2CCN(Cc3ccc4c(c3)OCO4)CC2)nc1 [Piribedil.2HCl],100,98.2,92 (inactive),107 (inactive)
CC1CC2C3CCC4=CC(=O)C=CC4(C)C3(F)C(O)CC2(C)C1(O)C(=O)CO (configuration not stated) [Dexamethasone],100,102,81.6 (inactive),112 (inactive)
COC(=O)N=NC=C1C=[N+]([O-])c2ccccc2N1O [Carbadox],104,101,95.8 (inactive),92.8 (inactive)
"Cn1c(=O)c2[nH]c(-c3ccccc3)nc2n(C)c1=O [1,3-Dimethyl-8-phenylxanthine]",105,110,88 (inactive),92 (inactive)
CC1OC(OCC2OC(Oc3cc(O)c4c(c3)OC(c3ccc(O)c(O)c3)CC4=O)C(O)C(O)C2O)C(O)C(O)C1O (configuration not stated) [Eriocitrin],101,119,89 (inactive),84 (inactive)
COc1ccc(CNC(=O)c2sc3nc(C)cc(C)c3c2N)cc1,100,102,97.5 (inactive),101 (inactive)
COc1cc2ccccc2cc1C(=O)OC(C)C(=O)NCc1ccc(F)cc1 (configuration not stated) [IP3K Inhibitor],102,107,98.7 (inactive),115 (inactive)
Cl.N=C(N)c1ccccc1 [Benzamidine hydrochloride],100,103,94 (inactive),85.3 (inactive)
N#Cc1cc2nc([O-])c([O-])nc2cc1[N+](=O)[O-].[Na+].[Na+] [CNQX disodium],99.5,101,94.1 (inactive),101 (inactive)
N=C([NH3+])N1CCc2ccccc2C1.N=C([NH3+])N1CCc2ccccc2C1.O=S(=O)([O-])[O-] [Debrisoquin sulfate],104,107,101 (inactive),101 (inactive)
COc1cc2nccc(Oc3ccc(NC(=O)Nc4ccc(F)cc4F)c(F)c3)c2cc1OC,74.9,59.9,103 (inactive),108 (inactive)
CCCCCC=CCC=CC=CC=CC(SCC(NC(C)=O)C(=O)O)C(O)CCCC(=O)O (configuration not stated) [N-Acetyl-leukotriene E4],103,102,92 (inactive),100 (inactive)

Structure (SMILES),cell number [1],cell number [2],H1.0 immunofluorescence intensity [3],H1.0 immunofluorescence intensity [4]
CC(C[N+](C)(C)C)OC(N)=O (stereo not drawn) [Carbamyl-beta-methylcholine],105,99.5,89.1 (inactive),108 (inactive)
CCCCCC=CCC=CCC=CCCCCCCC(=O)OC(COCCCCCCCCCCCCCCCC)COP(=O)([O-])OCC[N+](C)(C)C (configuration not stated),101,98.5,96.6 (inactive),96.9 (inactive)
OCCn1cc(-c2cnc3nnn(Cc4ccc5ncccc5c4)c3n2)cn1,99.6,98.7,99 (inactive),99.8 (inactive)
CC(Oc1c(Cl)cccc1Cl)C1=NCCN1.Cl (configuration not stated) [Lofexidine.HCl],98.9,107,100 (inactive),96.1 (inactive)
C=CC(C)(O)CCC1C(C)(O)CCC2C(C)(C)CCCC21C (configuration not stated) [Sclareol],105,90.1,105 (inactive),94.7 (inactive)
CC(C)CC(NC(=O)C(Cc1ccccc1)NC(=O)c1cnccn1)B(O)O (configuration not stated) [Bortezomib],34.2,10.2,144 (active),59.7 (inactive)
O=C(O)C(=S)Cc1ccc(I)cc1 [(2Z)-3-(4-iodophenyl)-2-sulfanyl-2-propenoic acid],106,104,95.6 (inactive),94.8 (inactive)
C=C1C(=O)OC2C1CCC(=C)C1CCC(=C)C12 (configuration not stated) [Dehydrocostus lactone],83.9,64.3,110 (inactive),103 (inactive)
"CCCCCCCCCCCC=CC(C)(C)C=CCCCC(=O)O [7,7-Dimethyl-(5Z,8Z)-eicosadienoic acid]",102,101,91.9 (inactive),92.2 (inactive)
CSc1ccc(/C=C2/C(C)=C(CC(=O)O)c3cc(F)ccc32)cc1,103,105,99.8 (inactive),102 (inactive)
NC1CCN(O)C1=O (racemic),101,104,84.3 (inactive),82.9 (inactive)
CC(C)c1ccc(C(=O)N=C(N)N)cc1S(C)(=O)=O [N''-[4-isopropyl-3-(methylsulfonyl)benzoyl]guanidine],101,93.4,99.1 (inactive),100 (inactive)
C=C1C(=CC=C2CCCC3(C)C2CCC3C(C)CCCC(C)(C)O)CC(O)CC1O (configuration not stated) [Calcitriol],102,100,98.2 (inactive),112 (inactive)
CN(C)CCCSc1ccccc1NC(=O)C=Cc1ccccc1 [Cinanserin],103,102,102 (inactive),107 (inactive)
Cl.NCCCC(N)(C(=O)O)C(F)F (racemic) [DL-alpha-Difluoromethylornithine hydrochloride],98.5,111,94.3 (inactive),92.7 (inactive)
CN(C)CCC=C1c2ccccc2Sc2ccc(Cl)cc21.Cl [Chlorprothixene hydrochloride],90.2,106,116 (inactive),127 (inactive)
CCCCS(=O)(=O)N[C@@H](Cc1ccc(OCCCCC2CCNCC2)cc1)C(=O)O.Cl.O,99.8,102,97.7 (inactive),104 (inactive)
O=C(O)CNC(=O)C(CS)Cc1ccccc1 (racemic) [DL-Thiorphan],105,95.5,93.4 (inactive),96.1 (inactive)
CCCCCC(O)C=CC=O (racemic),99.2,109,93.8 (inactive),106 (inactive)
